# “And” between values parts separate entries of the source, which are not always exact repeats. Equal values may be shown once. Results filed as inconclusive are left out. The source made the active and inactive calls. The call rests on the fitted dose curve; in most records, active means well fitted curve in the direction sought with a large enough effect; inconclusive means small, poorly fitted or top-dose-only effect, or another doubt; inactive means no such curve, though single readings can be large or run the other way.
# Assay: qHTS Assay for Identifying Gametocytocidal Compounds (AID 743244);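 on max response: actives lower the fluorescent signal which means gametocytes are killed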
# Settings: P. falciparum 3D7 stage III-V gametocytes, alamarBlue, 72 h; max response: active compounds read low
# Excerpt: Malaria cases and deaths have dropped 50% in 29 countries since 2000 due to the combined effects of long-lasting insecticidal bednets, indoor residual spraying, and artemisinin-based combination therapies (ACTs). This success has raised hopes for malaria eradication and consequently stimulated interest in developing new reagents that block gametocyte transmission such as novel and safe gametocytocidal drugs. However, previous drug development efforts have focused primarily on the asexual parasites that cause symptoms, but not malaria transmission. Consequently, patients can remain infectious for weeks after the clearance of asexual parasites and clinical symptoms. To be transmitted from person to person via a mosquito, the parasites must switch from asexual to sexual development and produce male and female gametocytes. Malaria gametocytes consist of five stages (I, II, III, IV and V). The late stage gametocytes (III, IV and V) are difficult to be cultured in vitro and the long lifespan of mature gametocytes allows them being transmitted from host to mosquitoes unless they are completely eliminated by gametocytocidal agents. To identify gametocytocidal compounds which are capable of killing late stage P. falciparum gametocytes, a high throughput gametocyte viability assay was employed. This assay uses oxidoreduction indicator, alamarBlue, as a general measure of metabolic activity of gametocytes. Within live cells, the nonfluorescent resazurin is reduced to resorufin, a bright red fluorescence dye. Fluorescence decreases upon treatment of gametocytocidal compounds. P. falciparum gametocyte (3D7 strain) was used in this study.
# The 1536-well gametocycidal viability assay was based on the previous method of Tanaka et al. Stage III-V gametocytes were tested against three compound libraries, including 4265 compounds from NCGC pharmaceutical collection, 400 from Malaria Box library, and 550 from an internal collection of kinase inhibitors. Briefly, 2.5 ul/well incomplete medium was dispensed into each well of 1,536-well plates using the Multidrop Combi followed by 23 nl compound transferring using the NX-TR Pintool (WAKO Scientific Solutions, San Diego, CA). Then, 2.5 ul/well of gametocytes was dispensed with a seeding density of 20,000 cells/well using the Multidrop Combi. The assay plates were incubated for 72 h at 37C with 5% CO2. After addition of 5 ul/well of 2X AlamarBlue dye (Life Technologies, cat. no. DAL1100), the plates were incubated for 24 h at 37C with 5% CO2 and then were read in a fluorescence detection mode (Ex = 525 nm, Em = 598 nm) on a ViewLux plate reader (PerkinElmer).
# On the % scale 0 is the no-effect control and ±100 the full control effect; potency means the concentration at half of the fitted maximal effect.
Structure (SMILES),max response,Potency
CCNC(=O)[C@@H]1CCCN1C(=O)[C@H](CCCN=C(N)N)NC(=O)[C@H](CC(C)C)NC(=O)[C@@H](CC(C)C)NC(=O)[C@H](Cc1ccc(O)cc1)NC(=O)[C@H](CO)NC(=O)[C@H](Cc1c[nH]c2ccccc12)NC(=O)[C@H](Cc1cnc[nH]1)NC(=O)[C@@H]1CCC(=O)N1,2.85% (inactive),–
Cc1cccc(/C=C/c2ccccc2)n1,6.48% (inactive),–
CCCCCCCCCCCCCCCCSCC(COC)COP(=O)([O-])OCC[N+](C)(C)C (configuration not stated),-10.5% (inactive),–
COc1cc([C@@H]2c3cc4c(cc3C(O[C@@H]3O[C@@H]5CO[C@@H](C)O[C@H]5[C@H](O)[C@H]3O)C3COC(=O)[C@@H]32)OCO4)cc(OC)c1OP(=O)(O)O (some centres not stated),4.76% (inactive) and -12.7% (inactive),–
C[N+]1(C)CCN(CC(O)(c2ccccc2)C2CCCCC2)CC1 (configuration not stated),-2.89% (inactive),–
NCCNCCN,9.59% (inactive),–
C=C1/C(=C\C=C2/CCC[C@]3(C)[C@@H]([C@H](C)OCCC(C)(C)O)CC[C@@H]23)C[C@@H](O)C[C@@H]1O,-1.53% (inactive),–
Nc1ccc(N)c([N+](=O)[O-])c1,–,39.8 µM (active)
CCc1ccc(/C=C2/SC(=S)NC2=O)cc1,30.7% (inactive),–
C#C[C@]1(OC(C)=O)CC[C@H]2[C@@H]3CCC4=CC(=O)CC[C@@H]4[C@H]3CC[C@@]21C,-3.45% (inactive),–
N[C@@H](C(=O)N[C@@H]1C(=O)N2C(C(=O)O)=C(CSc3cn[nH]n3)CS[C@H]12)c1ccc(O)cc1,-0.063% (inactive),–
CCCCCCCC[N+](C)(C)CCCCCCCC,–,7.94 µM (active) and 8.91 µM (active)
CCCCCCC(=O)O[C@H]1CC[C@H]2[C@@H]3CCc4cc(O)ccc4[C@H]3CC[C@]12C,-2.62% (inactive),–
C1CCC(N=C(NC23CC4CC(CC(C4)C2)C3)N2CCOCC2)CC1,10.5% (inactive),–
S=C(Nc1ccccc1)Nc1nccs1,–,1.58 µM (active)
Nc1c(S(=O)(=O)O)cc(Nc2ccc(Nc3nc(Cl)nc(Nc4ccc(S(=O)(=O)O)cc4)n3)c(S(=O)(=O)O)c2)c2c1C(=O)c1ccccc1C2=O,27.3% (inactive),–
N#C[C@@H]1C[C@@H]2C[C@@H]2N1C(=O)[C@@H](N)C12CC3CC(CC(O)(C3)C1)C2,-8.8% (inactive),–
CCOC(=O)CCC(=O)O[C@H]1[C@H](O[C@@H]2[C@@H](C)[C@H](O[C@H]3C[C@@](C)(OC)[C@@H](O)[C@H](C)O3)[C@@H](C)C(=O)O[C@H](CC)[C@@](C)(O)[C@H](O)[C@@H](C)C(=O)[C@H](C)C[C@@]2(C)O)O[C@H](C)C[C@@H]1N(C)C,-6.05% (inactive),–
CN(CC(=O)N1CCOCC1)Cc1c(Cl)cccc1NC(=O)c1ccccc1,-0.892% (inactive),–
CC[C@@]1(O)C[C@H](O[C@H]2C[C@H](N(C)C)[C@H](O[C@H]3C[C@H](O)[C@H](O[C@H]4CCC(=O)[C@H](C)O4)[C@H](C)O3)[C@H](C)O2)c2c(cc3c(c2O)C(=O)c2c(O)cccc2C3=O)[C@H]1C(=O)OC,–,0.112 µM (active)
O=Nc1c(-c2c(O)[nH]c3ccccc23)[nH]c2ccccc12,1.55% (inactive),–
C/C1=C2N=C(/C=C3N=C(/C(C)=C4\[N-]C(C(CC(N)=O)C4(C)CCC(=O)NCC(C)OP(=O)([O-])OC4C(CO)OC(n5cnc6cc(C)c(C)cc65)C4O)C4(C)N=C1C(CCC(N)=O)C4(C)CC(N)=O)C(CCC(N)=O)C\3(C)C)C(CCC(N)=O)C/2(C)CC(N)=O.[CH3-].[Co+3] (configuration not stated),–,22.4 µM (active)
N#C/C(=C\c1ccc(O)c(O)c1)C(=O)Nc1ccccc1,12.5% (inactive),–
C[C@H](Cc1ccccc1)Nc1ncnc2c1ncn2[C@@H]1O[C@H](CO)[C@@H](O)[C@H]1O,-7.31% (inactive),–
CCC(=O)O[C@H]1CC[C@H]2[C@@H]3CCc4cc(O)ccc4[C@H]3CC[C@]12C,3.09% (inactive),–
CCOC(=O)CN[C@@H](C(=O)N1CC[C@H]1C(=O)NCc1ccc(/C(N)=N/O)cc1)C1CCCCC1,9.4% (inactive),–
CC1(C)N=C(N)N=C(N)N1c1ccc(Cl)cc1,-2.29% (inactive),–
